This is an account of results in PubChem BioAssay.

Inconclusive results are not listed. Activity calls are given as the source filed them. Cut-off read from the data, not from the text of the source, unless noted: active = inhibition above about 30%; inactive = the rest.

Experiment [1] can be described thus: reducers of endogenous Her2 protein level, primary screen, SKBR3 breast tumor cells, AlphaScreen, ATP viability (AID 461;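 active = Her2 level under about 52% in both replicate screens, with viability over 70% of control, limit read from the data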;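 for Her2 level: lower value means less Her2 protein in the cells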;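 for viability: percent of carrier control wells set as 100% viability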). To be noted: 18-24 h, measured here: SKBR3 viability, ATP luminescence, at 10 µM. In general terms: In Alpha technology, singlet oxygen from a donor bead excites a nearby acceptor bead.
Experiment [2] concerns the target Receptor tyrosine-protein kinase erbB-2 (Homo sapiens) (UniProt P04626). The experiment is described as above. Particulars: 18-24 h, at 10 µM, stronger effect = lower value.
The nature of experiment [3]: SK-BR-3 cell growth inhibitors, pilot screen, 24 h, human (AID 572;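 active = viability at or below 10% of carrier control in both of two separate runs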;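 note: compound exposure lasted between 18 and 24 h rather than exactly 24 h; 100% = carrier-treated control wells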). To be noted: SK-BR-3 viability, CellTiter-Glo luminescence, at 10 µM, stronger effect = lower value.
The nature of experiment [4]: growth inhibitors of H69AR lung tumor, primary screen, human, duplicate replicates (AID 580;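 active = viability at or under a set limit in both replicates, limit being median viability minus 3 SD, cut at about 48% in these data, passing the limit was not always enough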;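 note: 100% = mean luminescence of untreated wells and 0% = no signal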). To be noted: H69AR lung tumor cells viability, ATP luminescence, 72 h; at 10 µM; stronger effect = lower value.
Experiment [5] in a line: reversal of MRP1-mediated doxorubicin resistance, pilot screen, H69AR cells, doxorubicin co-treatment (AID 601;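 active = viability loss from added drug above about 55%, and viability with drug at most 40%, in both replicates, limit read from the data, passing the limit was not always enough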). To be noted: CellTiter-Glo, 72 h, at 10 µM; for differential viability (reversal): stronger effect = higher value. Background: In ATP-based viability assays light output follows the ATP content of the culture.
Experiment [6] is described as follows: 384-well plate pilot, post-Golgi transport modulator project, inhibition of yeast transport mutant growth (AID 636; in the data active = inhibition above about 31%). To be noted: absorbance 615 nm, about 18 h, stronger effect = higher value.
Experiment [7] is described as follows: growth suppression of yeast trafficking mutant, preliminary HTS, modulators of trafficking downstream of Golgi apparatus project, 1536-format plate, OD 615 nm (AID 637). To be noted: yeast transport mutant growth, absorbance 615 nm, 18 h; stronger effect = higher value.
A short description of experiment [8]: OD615 S. cerevisiae growth inhibition, permissive medium, pilot counter-assay, permissive growth control for S. cerevisiae lifespan shortening project (AID 705;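 active = growth inhibition above 25% in both replicates, a cutoff set 3 SD above the mean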). To be noted: OD615, 24 h, at 10 µM, stronger effect = higher value.
The nature of experiment [9]: Restrictive medium S. cerevisiae growth inhibition, OD615, pilot screen of yeast lifespan reduction project, restrictive growth control (AID 706;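 active = growth inhibition above a set limit, 3 SD over mean compound inhibition, in both replicates, cut at about 43% in these data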;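 note: modified DeaD lifespan yeast strain shifted to restrictive glucose medium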). To be noted: OD615, 48 h, at 10 µM, stronger effect = higher value.
The nature of experiment [10]: viability gain of MRP-1-high H69AR cells under doxorubicin, pilot screen, MRP-1 activator project, CellTiter-Glo, duplicate (AID 807;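 active = viability increase at or above a cutoff of the median across tested compounds plus 3 SD, cut at about 8.5% in these data, passing the limit was not always enough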;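 note: compound pretreatment 18-22 h then 72 h combined with doxorubicin; 0% = doxorubicin alone and 100% = vehicle without doxorubicin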). To be noted: H69AR viability with doxorubicin, CellTiter-Glo luminescence; at 10 µM; stronger effect = higher value.
Experiment [11] is described as follows: growth suppression of beta-catenin knockout HCT116, pilot screen, human colon tumor cells (AID 823;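 active = cell viability at or below a set limit in both duplicate runs, the limit being the all-compound median minus 4 SD, cut at about 23% in these data, passing the limit was not always enough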;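 note: 0% = wells killed by 20 µM Hyamine and 100% = untreated DMSO cell wells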). To be noted: CellTiter-Glo, 60 h, at 10 µM, stronger effect = lower value.
The nature of experiment [12]: growth suppression of PTEN-deleted HCT116, pilot screen, cell-based, HCT116 clonal line, CellTiter-Glo (AID 824;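 active = viability at or below 27.92% in each of two runs, the all-compound median minus 4 SD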;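 note: 0% = 20 µM Hyamine control and 100% = vehicle cell control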). To be noted: 60 h, at 10 µM, stronger effect = lower value.
Experiment [13] is described as follows: inhibitors of the yeast RAM network, pilot screen, dse1pr::URA3 reporter, 5-FOA selection (AID 869;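 active = inhibition over a set limit, the all-compound mean plus 3 SD, in both replicate runs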;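 note: 0% = DMSO wells with no growth and 100% = 10 µM 1-NA-PP1 with full growth; RAM network block rescues cells from 5-FOA so hits raise OD615 growth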). Particulars: S. cerevisiae dse1pr::URA3 5-FOA growth, OD615, 2 d; at 10 µM; stronger effect = higher value; strain carries analog-sensitive mutant Cbk1 kinase.
Experiment [14] is described as follows: RAM signaling pathway blockade in yeast – S. cerevisiae, Pdr1DBD-CYC8 efflux-inhibited sensitized strain, primary screen (AID 1298;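 active = RAM network inhibition above 8.4% in each of two replicates, 3 SD over the compound average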;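 note: 0% = DMSO untreated cells without growth and 100% = 10 µM 1-NA-PP1 full growth; higher means more yeast growth rescued from 5-FOA killing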). Particulars: S. cerevisiae cbk1-as DSE1-URA3 strain, 5-FOA growth OD615, 2 d; at 50 µM; stronger effect = higher value.
Experiment [15] in a line: HUVEC growth inhibition – cell-based, human, primary screen (AID 575;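 active = viability at or below 30% in both replicate assays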;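 note: 100% = median of untreated cell wells with 0.1% DMSO on each plate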). Particulars: HUVEC proliferation, CellTiter-Glo luminescence, 72 h; at 10 µM; stronger effect = lower value.
Setting [16] is: H69AR cells + 2 uM doxorubicin, measured here: viability with 2 uM doxorubicin, stronger effect = lower value.
The mark [17] stands for this setting: H69AR cells, compound alone cytotoxicity.

Chain of Receptor tyrosine-protein kinase erbB-2 (Homo sapiens) (P04626 whole entry, looked up): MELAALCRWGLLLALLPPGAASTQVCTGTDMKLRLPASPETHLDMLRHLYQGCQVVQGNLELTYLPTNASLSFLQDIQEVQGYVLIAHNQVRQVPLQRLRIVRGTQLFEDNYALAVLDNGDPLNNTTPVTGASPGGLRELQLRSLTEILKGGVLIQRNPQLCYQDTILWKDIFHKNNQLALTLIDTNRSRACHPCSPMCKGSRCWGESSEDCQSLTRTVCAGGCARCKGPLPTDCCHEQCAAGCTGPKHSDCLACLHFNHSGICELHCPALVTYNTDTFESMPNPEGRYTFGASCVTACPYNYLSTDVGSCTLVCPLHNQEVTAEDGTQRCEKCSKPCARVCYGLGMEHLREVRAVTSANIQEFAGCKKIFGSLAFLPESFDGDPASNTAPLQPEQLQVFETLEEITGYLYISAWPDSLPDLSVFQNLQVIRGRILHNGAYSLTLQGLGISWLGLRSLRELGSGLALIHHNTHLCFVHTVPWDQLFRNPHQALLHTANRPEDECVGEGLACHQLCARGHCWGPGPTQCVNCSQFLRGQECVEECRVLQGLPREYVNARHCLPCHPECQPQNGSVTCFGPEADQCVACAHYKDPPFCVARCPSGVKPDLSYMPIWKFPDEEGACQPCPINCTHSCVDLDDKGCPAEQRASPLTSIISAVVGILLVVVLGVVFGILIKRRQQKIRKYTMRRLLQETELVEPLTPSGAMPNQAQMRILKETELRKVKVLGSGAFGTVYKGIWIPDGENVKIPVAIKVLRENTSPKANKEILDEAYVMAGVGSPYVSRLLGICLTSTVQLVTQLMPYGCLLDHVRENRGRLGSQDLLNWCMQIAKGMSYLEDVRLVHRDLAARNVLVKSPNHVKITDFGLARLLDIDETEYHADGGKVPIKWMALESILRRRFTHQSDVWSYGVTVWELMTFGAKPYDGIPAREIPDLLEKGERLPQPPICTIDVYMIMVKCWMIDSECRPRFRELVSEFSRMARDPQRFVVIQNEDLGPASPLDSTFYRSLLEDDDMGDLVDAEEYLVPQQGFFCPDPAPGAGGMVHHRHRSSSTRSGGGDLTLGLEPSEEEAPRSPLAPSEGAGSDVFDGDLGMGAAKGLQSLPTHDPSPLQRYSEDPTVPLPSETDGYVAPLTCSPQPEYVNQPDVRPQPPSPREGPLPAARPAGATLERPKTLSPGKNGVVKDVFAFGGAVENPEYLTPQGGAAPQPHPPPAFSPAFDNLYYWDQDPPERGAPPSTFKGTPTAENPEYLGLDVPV

The viability is a read-out of living cells in per cent, often relative to untreated cells. Usually inhibition stands for the change of the read-out against control, counted positive when it falls. On to `O=C(CS(=O)(=O)c1cn(Cc2ccc(F)cc2)c2ccccc12)N1CCCCC1`, for which the viability in [1] was 92%; in experiment [3], 92% (inactive); in experiment [4], 99.9% (inactive); in [5] (setting [16]), 88%; in [5] (setting [17]), 99.9%; in [11], 82.4% (inactive). For the same molecule, the viability in experiment [12] was 82.9% (inactive). In experiment [2], the Her2 level was 88.5% (inactive). Besides, the differential viability (reversal) in experiment [5] (H69AR cells + 2 uM doxorubicin) was 11.9% (inactive). For the same molecule, the inhibition in experiment [6] was -5.68% (inactive); in experiment [7], -5.17% (inactive); in experiment [13] it was 2.3% (inactive). Moreover, the growth inhibition was -24.1% (inactive) in experiment [8] and -12.8% (inactive) in experiment [9]. Besides, in [10], the viability increase was -3.63% (inactive). Also, in experiment [14], the RAM network inhibition was 5% (inactive).
Regarding `Cc1ccc(C)c(N2CCN(CCCNC(=O)Cn3cc4c(n3)CCC(C)C4)CC2)c1` (stereo not drawn), the viability in [1] was 90.5%; in [3], 90.5% (inactive); in experiment [4], 26.6% (active); in [5] (setting [16]), 46.9%; in experiment [5] (setting [17]), 26.6%; in experiment [11], 1.61% (active). For the same molecule, the viability in experiment [12] was 2.81% (active). Moreover, the Her2 level in experiment [2] is 78% (inactive). Moreover, the differential viability (reversal) in experiment [5] (H69AR cells + 2 uM doxorubicin) was -20.3% (inactive). Also, the inhibition is -1.54% (inactive) in experiment [6], -2.83% (inactive) in experiment [7] and 1.44% (inactive) in experiment [13]. Besides, the growth inhibition is 6.12% (inactive) in [8] and 10.4% (inactive) in experiment [9]. Also, the viability increase in experiment [10] was -6.04% (inactive). Moreover, in experiment [14], the RAM network inhibition is 0.11% (inactive).
With `Cn1c(=O)oc2cc(S(=O)(=O)N3CCN(c4ccccn4)CC3)ccc21`, the viability was 88.5% in experiment [1]; 88.5% (inactive) in [3]; 73.8% (inactive) in experiment [4]; 73.5% in experiment [5] (setting [16]); 73.8% in [5] (setting [17]); 66% (inactive) in experiment [11]. The viability in experiment [12] was 69.4% (inactive). For the same molecule, in experiment [2], the Her2 level was 91.5% (inactive). Moreover, the differential viability (reversal) in [5] (H69AR cells + 2 uM doxorubicin) is 0.275% (inactive). Besides, the inhibition in experiment [6] was 0.26% (inactive); in experiment [7], -3.67% (inactive); in [13], 1.97% (inactive). Also, the growth inhibition is -8.03% (inactive) in experiment [8] and -3.75% (inactive) in experiment [9]. Further, the viability increase in experiment [10] is -5.33% (inactive). Also, the RAM network inhibition in [14] was 5.16% (inactive).
For `Cc1cc(/C=N/n2cnnc2)c(C)n1-c1cccc(Cl)c1`, the viability in experiment [1] was 84%; in experiment [3] it was 84% (inactive); in experiment [4], 86.4% (inactive); in experiment [5] (setting [16]) it was 65.9%; in experiment [5] (setting [17]), 86.4%; in experiment [11], 83.7% (inactive). Moreover, the viability in experiment [12] was 73.2% (inactive). Moreover, the Her2 level in [2] was 92% (inactive). For the same molecule, the differential viability (reversal) in [5] (H69AR cells + 2 uM doxorubicin) was 20.5% (inactive). For the same molecule, the inhibition in [6] was -5.26% (inactive); in experiment [7], 3.83% (inactive); in experiment [13] it was 2.75% (inactive). In addition, the growth inhibition in experiment [8] was -2% (inactive); in experiment [9] it was 22.7% (inactive). Further, the viability increase in experiment [10] was -3.15% (inactive). Besides, the RAM network inhibition in experiment [14] is 2.81% (inactive).
For `Cc1nc2ccccc2c2oc(C(=O)NCC3COc4ccccc4O3)cc12` (stereo not drawn), the viability was 103% in experiment [1]; 103% (inactive) in experiment [3]; 88.4% (inactive) in [4]; 88.3% in experiment [5] (setting [16]); 88.4% in [5] (setting [17]); 61.2% (inactive) in [11]. Further, the viability in experiment [12] is 70.8% (inactive). In addition, the Her2 level in experiment [2] was 58.5% (inactive). In addition, the differential viability (reversal) in experiment [5] (H69AR cells + 2 uM doxorubicin) is 0.085% (inactive). In addition, the inhibition in experiment [6] was 0.13% (inactive); in experiment [7], 6.33% (inactive); in [13], 1.69% (inactive). In addition, the growth inhibition in experiment [8] is -0.145% (inactive); in [9] it was -3.1% (inactive). Moreover, the viability increase in experiment [10] was -1.89% (inactive). For the same molecule, the RAM network inhibition in [14] is 3.41% (inactive).
With `Clc1c(CSc2nc3ccccc3o2)nc2sccn12`, the viability is 116% (inactive) in [3]; 82% (inactive) in experiment [15]; 92.9% (inactive) in [4]; 79.8% in experiment [5] (setting [16]); 92.9% in [5] (setting [17]); 77.3% (inactive) in experiment [11]. For the same molecule, the viability in [12] is 81% (inactive). In addition, the differential viability (reversal) in experiment [5] (H69AR cells + 2 uM doxorubicin) was 13.2% (inactive). Besides, the inhibition is -1.04% (inactive) in [6], 2.95% (inactive) in experiment [7] and -0.115% (inactive) in experiment [13]. Moreover, the growth inhibition is -13.5% (inactive) in experiment [8] and -9.04% (inactive) in [9]. Also, the viability increase in [10] is -6.43% (inactive). The RAM network inhibition in experiment [14] was -0.26% (inactive).
Regarding `COc1ccccc1S(=O)(=O)Cc1ccc(C(=O)NCCN2CCCCCC2)o1`, the viability was 71% in [1]; 97.5% (inactive) in experiment [15]; 102% (inactive) in experiment [4]; 90% in experiment [5] (setting [16]); 102% in [5] (setting [17]); 104% (inactive) in experiment [11]. Besides, the viability in experiment [12] was 104% (inactive). Moreover, in experiment [2], the Her2 level is 102% (inactive). The differential viability (reversal) in [5] (H69AR cells + 2 uM doxorubicin) is 11.8% (inactive). Further, the inhibition was -0.9% (inactive) in [6], -1.33% (inactive) in [7] and 1.38% (inactive) in experiment [13]. Moreover, the growth inhibition is 2.4% (inactive) in experiment [8] and -14.5% (inactive) in experiment [9]. Also, the viability increase in experiment [10] was -2.82% (inactive). Also, the RAM network inhibition in experiment [14] was 7.66% (inactive).
Take `CCOc1ccccc1NC(=O)C1CCCN(S(=O)(=O)c2cccc3cccnc23)C1` (stereo not drawn): the viability was 108% in experiment [1]; 108% (inactive) in experiment [3]; 78.1% (inactive) in [4]; 89.8% in experiment [5] (setting [16]); 78.1% in [5] (setting [17]); 76.2% (inactive) in experiment [11]. Further, the viability in experiment [12] was 71.9% (inactive). Also, the Her2 level in experiment [2] is 94.5% (inactive). Moreover, the differential viability (reversal) in [5] (H69AR cells + 2 uM doxorubicin) is -11.7% (inactive). In addition, the values for the inhibition in [6], in [7] and in experiment [13] were -6.13% (inactive), 1.67% (inactive) and 1.14% (inactive), respectively. In addition, the growth inhibition is -4.4% (inactive) in experiment [8] and -21% (inactive) in experiment [9]. The viability increase in experiment [10] is -3.58% (inactive). The RAM network inhibition in experiment [14] is 4.95% (inactive).
For `O=C(O)CC(C(=O)Nc1cccc(C(F)(F)F)c1)C1CCCO1` (stereo not drawn), the viability in experiment [3] is 76% (inactive); in experiment [15], 108% (inactive); in experiment [4], 97.6% (inactive); in experiment [5] (setting [16]), 94.3%; in experiment [5] (setting [17]) it was 97.6%; in experiment [11], 104% (inactive). Besides, the viability in experiment [12] was 100% (inactive). Moreover, in [5] (H69AR cells + 2 uM doxorubicin), the differential viability (reversal) is 3.26% (inactive). Moreover, the results for the inhibition in experiment [6], in [7] and in [13] were -3.33% (inactive), -8% (inactive) and -0.115% (inactive), respectively. The growth inhibition is -10.5% (inactive) in experiment [8] and -6.54% (inactive) in experiment [9]. Moreover, the viability increase in experiment [10] was 1.01% (inactive). In experiment [14], the RAM network inhibition was 2.56% (inactive).
On to `COc1cccc(-c2nc(CS(=O)(=O)CC(=O)Nc3cc(C)ccc3C)c(C)o2)c1`, for which the viability in [1] is 76%; in experiment [3], 76% (inactive); in experiment [15], 70.7% (inactive); in [5] (setting [16]) it was 50.8%; in experiment [5] (setting [17]), 66.1%; in experiment [11], 98.4% (inactive). For the same molecule, in experiment [12], the viability is 91.4% (inactive). In addition, in experiment [2], the Her2 level was 86.5% (inactive). In [5] (H69AR cells + 2 uM doxorubicin), the differential viability (reversal) is 15.3% (inactive). The inhibition in [6] is -1.73% (inactive); in experiment [7], -4.1% (inactive); in experiment [13], 3.55% (inactive). The results for the growth inhibition in experiment [8] and in [9] were -3.37% (inactive) and -3.22% (inactive), respectively. In addition, in [10], the viability increase is -1.75% (inactive). The RAM network inhibition in [14] was 0.99% (inactive).
